In PubChem BioAssay AID1159580 (chemical genetic matrix, 2015):
Out of some 5,500 compounds screened, about 2,000 (36%) were called active. About 18% were inconclusive and are not listed. Rule as the data show it: active = normalized growth mostly below about 0.91 (no sharp cut-off); inconclusive = no clear call, values can overlap the other calls; inactive = mostly above about 0.92. The list shows a part of the results.

Assay: chemical genetic growth profiling, strain panel (AID 1159580);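 also: tested at 20 µM; growth read once vehicle control cultures reached saturation at 30 °C; 1 = growth at the plate median or of vehicle wells; lower values mean less growth of the strain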
Conditions: growth OD

Measured: normalized growth

NC[C@@H]1O[C@H](O[C@@H]2[C@@H](CO)OC(O[C@@H]3[C@@H](O)[C@H](N)C[C@H](N)[C@H]3O[C@H]3O[C@H](CO)[C@@H](O)[C@H](O)[C@H]3N)[C@@H]2O)[C@H](N)[C@@H](O)[C@@H]1O (stereo partly drawn)
inactive: S. cerevisiae deletion strains, locus YJR043C, strain POL32, stronger effect = lower value 0.936 | S. cerevisiae deletion strains, locus YJR066W, strain TOR1, stronger effect = lower value 0.945 | S. cerevisiae deletion strains, locus YKL009W, strain mrt4, stronger effect = lower value 0.982 | S. cerevisiae deletion strains, locus YKL068W, stronger effect = lower value 0.993 | S. cerevisiae deletion strains, locus YKL085W, strain MDH1 (second series), stronger effect = lower value 0.995 | S. cerevisiae deletion strains, locus YKL085W, strain MDH1, stronger effect = lower value 0.995 | S. cerevisiae deletion strains, locus YKL160W, strain elf1, stronger effect = lower value 0.996 | S. cerevisiae deletion strains, locus YKL190W, strain CNB1, stronger effect = lower value 0.988 | S. cerevisiae deletion strains, locus YKR001C, strain vps1, stronger effect = lower value 0.988 | S. cerevisiae deletion strains, locus YKR026C, strain gcn3, stronger effect = lower value 0.992 | S. cerevisiae deletion strains, locus YKR091W, strain srl3, stronger effect = lower value 0.989 | S. cerevisiae deletion strains, locus YLL001W, strain dnm1, stronger effect = lower value 0.985 | S. cerevisiae deletion strains, locus YLL026W, stronger effect = lower value 0.987 | S. cerevisiae deletion strains, locus YLL041C, strain sdh2, stronger effect = lower value 0.993 | S. cerevisiae deletion strains, locus YLR027C, strain aat2, stronger effect = lower value 0.987 | S. cerevisiae deletion strains, locus YLR039C, strain RIC1, stronger effect = lower value 0.983 | S. cerevisiae deletion strains, locus YLR058C, strain SHM2, stronger effect = lower value 0.978 | S. cerevisiae deletion strains, locus YLR102C, strain apc9, stronger effect = lower value 0.989 | S. cerevisiae deletion strains, locus YLR113W, strain HOG1, stronger effect = lower value 0.952 | S. cerevisiae deletion strains, locus YLR221C, strain rsa3, stronger effect = lower value 0.991 | S. cerevisiae deletion strains, locus YLR258W, strain gsy2, stronger effect = lower value 0.993 | S. cerevisiae deletion strains, locus YLR262C, strain YPT6 (second series), stronger effect = lower value 1.01 | S. cerevisiae deletion strains, locus YLR262C, strain YPT6, stronger effect = lower value 0.973 | S. cerevisiae deletion strains, locus YLR268W, strain sec22, stronger effect = lower value 0.986 | S. cerevisiae deletion strains, locus YLR320W, strain mms22, stronger effect = lower value 0.997 | S. cerevisiae deletion strains, locus YLR330W, strain CHS5, stronger effect = lower value 0.998 | S. cerevisiae deletion strains, locus YLR342W, strain FKS1 (second series), stronger effect = lower value 1.09 | S. cerevisiae deletion strains, locus YLR342W, strain FKS1, stronger effect = lower value 0.992 | S. cerevisiae deletion strains, locus YLR357W, strain rsc2, stronger effect = lower value 0.992 | S. cerevisiae deletion strains, locus YLR370C, strain arc18, stronger effect = lower value 0.992 | S. cerevisiae deletion strains, locus YLR371W, strain rom2, stronger effect = lower value 1 | S. cerevisiae deletion strains, locus YLR384C, strain iki3, stronger effect = lower value 0.99 | S. cerevisiae deletion strains, locus YLR418C, strain cdc73, stronger effect = lower value 1.01 | S. cerevisiae deletion strains, locus YML016C, strain PPZ1, stronger effect = lower value 0.992 | S. cerevisiae deletion strains, locus YML032C, strain rad52, stronger effect = lower value 0.98 | S. cerevisiae deletion strains, locus YML120C, strain ndi1, stronger effect = lower value 0.988 | S. cerevisiae deletion strains, locus YML124C, strain tub3, stronger effect = lower value 0.985 | S. cerevisiae deletion strains, locus YMR058W, strain fet3, stronger effect = lower value 0.988 | S. cerevisiae deletion strains, locus YMR078C, strain ctf18, stronger effect = lower value 0.989 | S. cerevisiae deletion strains, locus YMR125W, strain sto1, stronger effect = lower value 0.998 | S. cerevisiae deletion strains, locus YMR129W, stronger effect = lower value 0.998 | S. cerevisiae deletion strains, locus YMR205C, strain PFK2, stronger effect = lower value 0.994 | S. cerevisiae deletion strains, locus YMR223W, strain ubp8, stronger effect = lower value 1.01 | S. cerevisiae deletion strains, locus YMR231W, strain pep5, stronger effect = lower value 1 | S. cerevisiae deletion strains, locus YMR307W, strain GAS1, stronger effect = lower value 1.07 | S. cerevisiae deletion strains, locus YNL067W, strain RPL9B, stronger effect = lower value 0.97 | S. cerevisiae deletion strains, locus YNL071W, strain lat1, stronger effect = lower value 0.987 | S. cerevisiae deletion strains, locus YNL183C, strain NPR1, stronger effect = lower value 0.939 | S. cerevisiae deletion strains, locus YNL209W, strain ssb2, stronger effect = lower value 0.999 | S. cerevisiae deletion strains, locus YNL233W, strain BNI4, stronger effect = lower value 0.995 | S. cerevisiae deletion strains, locus YNL248C, strain rpa49, stronger effect = lower value 0.988 | S. cerevisiae deletion strains, locus YNL250W, strain rad50, stronger effect = lower value 0.991 | S. cerevisiae deletion strains, locus YNL271C, strain bni1, stronger effect = lower value 0.986 | S. cerevisiae deletion strains, locus YNL298W, strain CLA4, stronger effect = lower value 0.989 | S. cerevisiae deletion strains, locus YNL307C, strain MCK1, stronger effect = lower value 0.983 | S. cerevisiae deletion strains, locus YNL322C, strain KRE1 (second series), stronger effect = lower value 0.989 | S. cerevisiae deletion strains, locus YNR049C, strain mso1, stronger effect = lower value 0.993 | S. cerevisiae deletion strains, locus YNR052C, strain pop2, stronger effect = lower value 0.998 | S. cerevisiae deletion strains, locus YOL006C, strain TOP1, stronger effect = lower value 0.932 | S. cerevisiae deletion strains, locus YOL012C, strain htz1 1.06 | S. cerevisiae deletion strains, locus YOL147C, strain pex11, stronger effect = lower value 1 | S. cerevisiae deletion strains, locus YOR001W, strain rrp6, stronger effect = lower value 0.985 | S. cerevisiae deletion strains, locus YOR061W, strain CKA2, stronger effect = lower value 0.973 | S. cerevisiae deletion strains, locus YOR069W, strain VPS5, stronger effect = lower value 0.998 | S. cerevisiae deletion strains, locus YOR070C, strain gyp1, stronger effect = lower value 0.995 | S. cerevisiae deletion strains, locus YOR080W, strain dia2, stronger effect = lower value 0.989 | S. cerevisiae deletion strains, locus YOR083W, strain WHI5, stronger effect = lower value 0.993 | S. cerevisiae deletion strains, locus YOR106W, strain vam3, stronger effect = lower value 0.995 | S. cerevisiae deletion strains, locus YOR136W, strain idh2, stronger effect = lower value 0.98 | S. cerevisiae deletion strains, locus YOR144C, strain elg1, stronger effect = lower value 0.999 | S. cerevisiae deletion strains, locus YOR184W, strain ser1, stronger effect = lower value 0.972 | S. cerevisiae deletion strains, locus YOR231W, strain MKK1, stronger effect = lower value 0.965 | S. cerevisiae deletion strains, locus YOR265W, strain rbl2, stronger effect = lower value 0.992 | S. cerevisiae deletion strains, locus YOR270C, strain vph1, stronger effect = lower value 0.966 | S. cerevisiae deletion strains, locus YOR290C, strain snf2, stronger effect = lower value 0.989 | S. cerevisiae deletion strains, locus YOR316C, strain cot1, stronger effect = lower value 0.979 | S. cerevisiae deletion strains, locus YPL051W, strain arl3, stronger effect = lower value 0.989 | S. cerevisiae deletion strains, locus YPL078C, strain atp4, stronger effect = lower value 0.99 | S. cerevisiae deletion strains, locus YPL106C, strain sse1, stronger effect = lower value 0.967 | S. cerevisiae deletion strains, locus YPL240C, strain hsp82, stronger effect = lower value 0.997 | S. cerevisiae deletion strains, locus YPL241C, strain CIN2, stronger effect = lower value 0.998 | S. cerevisiae deletion strains, locus YPL256C, strain CLN2, stronger effect = lower value 0.968 | S. cerevisiae deletion strains, locus YPR119W, strain clb2, stronger effect = lower value 0.99 | S. cerevisiae deletion strains, locus YPR141C, strain kar3, stronger effect = lower value 0.988 | S. cerevisiae deletion strains, locus YPR163C, strain tif3, stronger effect = lower value 0.998 | S. cerevisiae deletion strains, locus YPR167C, strain met16, stronger effect = lower value 0.999 | S. cerevisiae deletion strains, strain wtn01, stronger effect = lower value 1.02 | S. cerevisiae strains, strain wild type, stronger effect = lower value 0.988
